# Measured values from PubChem BioAssay (NCATS).
# Results filed as inconclusive are left out. A call without a number means that no potency is given here. The source made the active and inactive calls. Calls come from the whole dose curve; as a rule, active = well fitted inhibition curve with a large enough effect; inconclusive = small, poorly fitted or top-dose-only effect; inactive = flat fitted curve, though single readings scatter. Where a SMILES comes first, the peptide text is derived from it.
# Target: Calcium and integrin-binding protein 1 (Homo sapiens) (UniProt Q99828)
# Sequence (Q99828 whole entry, looked up): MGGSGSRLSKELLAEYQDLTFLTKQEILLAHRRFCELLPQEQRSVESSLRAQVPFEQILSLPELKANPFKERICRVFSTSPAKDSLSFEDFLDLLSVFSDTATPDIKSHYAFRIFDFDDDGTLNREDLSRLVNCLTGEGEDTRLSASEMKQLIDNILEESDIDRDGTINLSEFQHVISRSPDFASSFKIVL
# Assay: Primary qHTS for Identification of Calcium Integrin Binding Protein 1 (CIB1) Competitor (AID 1508620);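 note: GST tagged CIB1 binding a fluorescein labelled alphaIIb integrin peptide tracer; top concentration of the series differs between compounds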
# Conditions: CIB1-GST / FITC-alphaIIb peptide fluorescence polarization; series mostly up to 57.7 µM
# Method in brief: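 Fluorescence polarization competition: CIB1-GST (1 uM final) preincubated with compound 15 min at room temperature, then FITC-labeled alphaIIb peptide (100 nM final) added for another 15 min. Polarization read at Ex 480/Em 540.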
row,Compound,Potency
1,CC(=O)OC(C)C(C)(O)C(=O)O[C@@H]1CC[C@]2(C)CC(=O)C(=C(C)C)C[C@H]2[C@]1(C)OC(C)=O (some centres undefined),inactive
2,CC(=O)OC1CC2(C)C(CCC(C)C23Cc2c(O)cc4c(c2O3)CNC4=O)C(C)(C)C1O (centres undefined),inactive
3,C=CCc1cc(OC)c(OC(C)C(O)c2ccc(O)c(OC)c2)c(OC)c1 (centres undefined),inactive
4,OC[C@H]1O[C@@H](O[C@H]2[C@H](O)[C@@H](CO)O[C@@H](OCc3ccccc3)[C@@H]2O[C@@H]2OC[C@](O)(CO)[C@H]2O)[C@H](O)[C@@H](O)[C@@H]1O,inactive
5,CC1CCC23COC(=O)C2=CC(O)CC3C1(C)CCc1ccoc1 (centres undefined),inactive
6,CC(C/C=C/C(C)(C)O)C1CCC(C)(O)C(O)C1 (centres undefined),inactive
7,COc1ccc(-n2[nH]c3c(cnc4ccccc43)c2=O)cc1,inactive
8,C[C@H]1[C@H](C)CC[C@]2(C(=O)O)CC[C@]3(C)C(=CCC4[C@@]5(C)C[C@@H](O)[C@H](O)C(C)(C)C5CC[C@]43C)[C@H]12 (some centres undefined),inactive
9,C/C(CO)=C1/CCC23COC(C2)C(O)(C(=O)O)CCC13 (centres undefined),inactive
10,CC1=CC(=O)C2C(C)(C)CCC[C@]2(C)[C@H]1CC[C@H](C)CC(=O)O (some centres undefined),inactive
11,COc1ccc2c(c1)N1C(=O)C[C@@]34C=CC[N@+]5([O-])CC[C@H]2[C@H](CC3)[C@@]145,inactive
12,CC(C)=CCc1cc(O[C@@H]2O[C@H](CO[C@@H]3OC[C@](O)(CO)[C@H]3O)[C@@H](O)[C@H](O)[C@H]2O)ccc1O,inactive
13,COC(=O)C(CC1(O)c2ccccc2N2C(=O)C(CC(C)C)NC21)n1cnc2ccccc2c1=O (centres undefined),inactive
14,COc1cc([C@@H](O[C@@H]2O[C@H](CO)[C@@H](O)[C@H](O)[C@H]2O)[C@@H]2CO[C@H](c3ccc(O)c(OC)c3)[C@H]2CO)ccc1O,inactive
15,CC1(C)CC[C@]2(C(=O)O[C@@H]3O[C@H](CO)[C@@H](O)[C@H](O)[C@H]3O)CC[C@]3(C)C(=CCC4[C@@]5(C)CC[C@H](O[C@@H]6O[C@H](C(=O)O)[C@@H](O[C@@H]7O[C@H](CO)[C@@H](O)[C@H](O)[C@H]7O)[C@H](O)[C@H]6O)C(C)(C)C5CC[C@]43C)C2C1 (some centres undefined),inactive
16,O=c1[nH]ccc2nc(-c3ccc(CN4CCC(c5nc(-c6ccccn6)n[nH]5)CC4)cc3)c(-c3ccccc3)cc12,inactive
17,CC(=O)Nc1cccc2c1c(Sc1ccc(Cl)cc1)c(C)n2CC(=O)O,inactive
18,Cc1nnc(-c2sc(NC(=O)[C@H](C(C)C)n3c(=O)[nH]c4ccccc4c3=O)nc2C)o1,inactive
19,COc1ccc(C2OCC3C(c4cc(OC)c5c(c4)OCO5)OCC23)cc1OC (centres undefined),inactive
20,CC(=O)OC12CC(C)C(O)C1/C=C(/COC1OC(CO)C(O)C(O)C1O)CCC1C(/C=C(\C)C2=O)C1(C)C (centres undefined),inactive

row,Compound,Potency
1,COC(=O)C1=COC(O[C@@H]2O[C@H](COC(=O)/C=C/c3ccc(O)cc3)[C@@H](O)[C@H](O)[C@H]2O)C2C(CO)=CCC12 (some centres undefined),inactive
2,C[C@@]12CC3(S(=O)(=O)O)OC(O1)[C@]1(COC(=O)c4ccccc4)[C@H]3C[C@]21O[C@@H]1O[C@H](CO)[C@@H](O)[C@H](O)[C@H]1O,inactive
3,OC[C@H]1O[C@@H](OCCc2ccccc2)[C@H](O[C@@H]2OC[C@@H](O)[C@H](O)[C@H]2O)[C@@H](O)[C@@H]1O,inactive
4,CC1=C2CC3C(CCC3(C)O)C(C)(O)CC2OC1=O (centres undefined),inactive
5,C=C(CC/C=C(\C)C(=O)O)C1(O)CC=C(C)CC1 (centres undefined),inactive
6,H-DPPDPDRFYGMM-NH2,inactive
7,CC(C)(Oc1ccc(-c2nc3cc(Cl)ccc3s2)cc1)C(=O)O,inactive
8,C=C1C2CCC3C(CCC4[C@@]3(C)CCC[C@@]4(C)C(=O)O)(C2)[C@@H]1OC(=O)/C(C)=C\C (some centres undefined),inactive
9,CC(=O)OCC1OC(O[C@H]2CC[C@]34C[C@]35CC(O)[C@]3(C)[C@@H]([C@H](C)CC/C=C(\C)C(=O)O)C(O)C[C@@]3(C)C5CC[C@H]4C2(C)C)C(O)C(O)C1OC1OCC(O)C(O)C1O (some centres undefined),inactive
10,CC(=O)/C=C/C1C(C)CC(O[C@@H]2O[C@H](CO)[C@@H](O)[C@H](O)[C@H]2O)CC1(C)C (some centres undefined),inactive
11,CC(=O)/C=C/C1(O)C(C)(C)CC(O)CC1(C)O (centres undefined),inactive
12,CN(C)c1ccc(C2O[C@@H](c3ccccc3)C[C@H](c3ccccc3)O2)cc1 (some centres undefined),inactive
13,Nc1ccc(-n2nc(C(F)(F)F)cc2C(F)(F)F)cc1,inactive
14,C[C@@H]1C(=O)O[C@H]2[C@H]1CC[C@@]1(C)C(=O)C=C[C@@](C)(O)[C@H]21,inactive
15,COC(=O)C[C@@H]1C(C(=O)O)=CO[C@@H](O[C@@H]2O[C@H](CO)[C@@H](O)[C@H](O)[C@H]2O)/C1=C\COC(=O)/C=C/c1ccc(O)c(OC)c1,inactive
16,COc1cc(CO)ccc1O[C@@H]1O[C@H](CO)[C@@H](O)[C@H](O)[C@H]1O,inactive
17,CCCO[C@@H]1O[C@H](CO)[C@@H](O)[C@H](O)[C@H]1O[C@@H]1OC[C@@H](O)[C@H](O)[C@H]1O,inactive
18,CSCC[C@H](NC(=O)[C@H](CO)NC(=O)[C@H](CCC(=O)O)NC(C)=O)C(=O)N[C@H](C=O)CC(=O)O (Ac-ESMD-aldehyde),inactive
19,C[C@]1(OC(=O)/C=C\c2ccc(O)cc2)C[C@@H](O)[C@]2(O)C=CO[C@@H](O[C@@H]3O[C@H](CO)[C@@H](O)[C@H](O)[C@H]3O)C12 (some centres undefined),inactive
